Data as given in PubChem BioAssay AID1159580 (chemical genetic matrix, 2015).
Values joined by “and” are separate entries in the source; they are usually repeats but may differ in a detail not shown here. Equal entries are not always repeated. In all, about 5,500 compounds went through this assay and about 2,000 (36%) were called active. Inconclusive results (about 18%) are left out. Rule as the data show it: active = normalized growth mostly below about 0.91 (no sharp cut-off); inconclusive = no clear call, values can overlap the other calls; inactive = mostly above about 0.92. The list shows a part of the results.

Assay: chemical genetic growth profiling, strain panel (AID 1159580);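 also: tested at 20 µM; growth read once vehicle control cultures reached saturation at 30 °C; 1 = growth at the plate median or of vehicle wells; lower values mean less growth of the strain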
Details: S. cerevisiae deletion strains, growth OD

Measured: normalized growth

CC(C)C1CCC(C(=O)N[C@@H](Cc2ccccc2)C(=O)O)CC1 (some centres not stated)
inactive: locus YAL013W, strain DEP1, stronger effect = lower value 0.994 | locus YAL021C, strain ccr4, stronger effect = lower value 0.97 | locus YAL026C, strain drs2, stronger effect = lower value 0.978 | locus YAL030W, strain snc1, stronger effect = lower value 0.975 | locus YBL061C, strain skt5, stronger effect = lower value 0.973 | locus YBR009C, strain hhf1, stronger effect = lower value 0.983 | locus YBR021W, strain FUR4, stronger effect = lower value 0.969 | locus YBR023C, strain chs3, stronger effect = lower value 0.973 | locus YBR171W, strain sec66, stronger effect = lower value 0.962 | locus YBR229C, strain ROT2, stronger effect = lower value 1.01 | locus YBR231C, strain swc5, stronger effect = lower value 0.956 | locus YBR279W, strain paf1, stronger effect = lower value 0.973 | locus YCL011C, strain gbp2, stronger effect = lower value 0.976 | locus YCL016C, strain dcc1, stronger effect = lower value 0.967 | locus YCL029C, strain bik1, stronger effect = lower value 1.02 | locus YCL061C, strain MRC1, stronger effect = lower value 0.972 | locus YCL069W, strain vba3, stronger effect = lower value 0.979 | locus YCR088W, strain abp1, stronger effect = lower value 0.971 | locus YDL005C, strain med2, stronger effect = lower value 0.974 | locus YDL035C, strain GPR1, stronger effect = lower value 0.982 | locus YDL040C, strain nat1, stronger effect = lower value 0.974 | locus YDL074C, strain BRE1, stronger effect = lower value 0.987 | locus YDL101C, strain DUN1, stronger effect = lower value 1 | locus YDL134C, strain PPH21, stronger effect = lower value 1.01 | locus YDL185W, strain tfp1, stronger effect = lower value 1.02 | locus YDL192W, strain arf1, stronger effect = lower value 1.01 | locus YDR001C, strain nth1, stronger effect = lower value 0.972 | locus YDR069C, strain doa4, stronger effect = lower value 0.986 | locus YDR101C, strain arx1, stronger effect = lower value 1.02 | locus YDR137W, strain rgp1, stronger effect = lower value 0.96 | locus YDR150W, strain NUM1, stronger effect = lower value 0.995 | locus YDR159W, strain sac3, stronger effect = lower value 0.989 | locus YDR162C, strain NBP2, stronger effect = lower value 0.987 | locus YDR195W, strain ref2 0.962 | locus YDR297W, strain sur2, stronger effect = lower value 0.976 | locus YDR318W, strain mcm21, stronger effect = lower value 1.01 | locus YDR334W, strain swr1, stronger effect = lower value 0.968 | locus YDR335W, strain msn5, stronger effect = lower value 0.974 | locus YDR388W, stronger effect = lower value 1.01 | locus YDR392W, strain spt3, stronger effect = lower value 0.985 | locus YDR502C, strain sam2, stronger effect = lower value 1.01 | locus YEL003W, strain gim4, stronger effect = lower value 0.988 | locus YEL037C, strain rad23, stronger effect = lower value 0.971 | locus YEL061C, strain CIN8 (second series), stronger effect = lower value 0.973 | locus YEL061C, strain CIN8, stronger effect = lower value 0.992 | locus YER015W, strain faa2, stronger effect = lower value 0.986 | locus YER016W, strain bim1, stronger effect = lower value 0.98 | locus YER110C, stronger effect = lower value 1.02 | locus YER111C, strain swi4, stronger effect = lower value 0.98 | locus YER155C, strain BEM2 (second series), stronger effect = lower value 0.958 | locus YER155C, strain BEM2, stronger effect = lower value 0.928 | locus YER167W, strain BCK2, stronger effect = lower value 0.994 | locus YFR010W, strain ubp6, stronger effect = lower value 0.968 | locus YGL078C, strain dbp3, stronger effect = lower value 1.01 | locus YGL086W, strain mad1, stronger effect = lower value 1.01 | locus YGL167C, strain pmr1, stronger effect = lower value 0.967 | locus YGL173C, strain kem1, stronger effect = lower value 0.97 | locus YGL227W, strain vid30, stronger effect = lower value 0.969 | locus YGL240W, strain doc1, stronger effect = lower value 0.985 | locus YGL248W, strain PDE1, stronger effect = lower value 1.01 | locus YGL253W, strain hxk2, stronger effect = lower value 0.97 | locus YGR078C, strain PAC10, stronger effect = lower value 0.984 | locus YGR135W, strain pre9, stronger effect = lower value 1.01 | locus YGR229C, strain SMI1, stronger effect = lower value 0.949 | locus YGR252W, strain gcn5, stronger effect = lower value 0.994 | locus YHR013C, strain ard1, stronger effect = lower value 0.953 | locus YHR027C, strain rpn1, stronger effect = lower value 0.993 | locus YHR030C, strain SLT2, stronger effect = lower value 1.01 and 0.98 | locus YHR079C, strain IRE1 (second series), stronger effect = lower value 1.01 | locus YHR079C, strain IRE1, stronger effect = lower value 0.986 | locus YHR094C, strain hxt1, stronger effect = lower value 1.01 | locus YHR129C, strain ARP1, stronger effect = lower value 1.01 | locus YHR142W, strain chs7, stronger effect = lower value 0.965 | locus YHR200W, strain rpn10, stronger effect = lower value 1.01 | locus YIL066C, strain RNR3, stronger effect = lower value 0.989 | locus YIL073C, strain SPO22, stronger effect = lower value 0.989 | locus YIL125W, strain kgd1, stronger effect = lower value 1.01 | locus YIR030C, strain dcg1, stronger effect = lower value 1.02 | locus YJL092W, strain hpr5, stronger effect = lower value 0.983 | locus YJL095W, strain BCK1 (second series), stronger effect = lower value 0.979 | locus YJL095W, strain BCK1, stronger effect = lower value 1 and 1.02 | locus YJL115W, strain asf1, stronger effect = lower value 0.978 | locus YJL129C, strain trk1, stronger effect = lower value 0.963 | locus YJL134W, strain LCB3, stronger effect = lower value 0.996 | locus YJL154C, strain vps35, stronger effect = lower value 0.973 | locus YJL164C, strain tpk1, stronger effect = lower value 0.992 | locus YJL166W, strain qcr8, stronger effect = lower value 0.979 | locus YJL168C, strain set2, stronger effect = lower value 1.01 | locus YJL187C, strain SWE1 (second series), stronger effect = lower value 1.01 | locus YJL187C, strain SWE1, stronger effect = lower value 0.983 | locus YJR043C, strain POL32, stronger effect = lower value 0.99 | locus YJR066W, strain TOR1, stronger effect = lower value 0.956
